Screening data as filed in PubChem.
GDH-TPI counter-1: counter-screen for M. tuberculosis FBA inhibitors: GDH-TPI coupled enzymes | GDH-TPI coupled enzyme counterscreen, NADH absorbance | inhibition, % at 4.8 µM | hit rate 1.2% among 360,000 | AID 588335; in the data active = inhibition above about 30%;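 note: 0% = DMSO wells and 100% = wells lacking the enzyme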
Bead autofluor: counter-screen for toxin protease inhibitors: compound fluorescence | compound autofluorescence counterscreen, microsphere flow cytometry; stronger effect = higher value | fluorescence intensity (no concentration beside the values) | hit rate 3.1% among 360,000 | AID 624483; in the data active = fluorescence intensity above about 16000; inconclusive = no clear call, values can overlap the other calls
BoNT-A LC inh2: inhibitors of Botulinum neurotoxin A light chain protease | inhibition, % at 10 µM | hit rate 0.17% among 360,000 | multiplex microsphere protease substrate cleavage, flow cytometry | AID 588499; note: plate controls were buffer without enzyme for full effect and enzyme alone for no effect
BoNT F protease: inhibitors of Botulinum neurotoxin F light chain protease; inhibition, % at 10 µM; hit rate 0.22% among 360,000; AID 588497; Multiplex microsphere protease cleavage assay, flow cytometry; in the data active = inhibition above about 35%, passing the limit was not always enough; inconclusive = no clear call, values can overlap the other calls; note: plate controls were buffer without enzyme for full effect and enzyme alone for no effect
Anthrax LF prot: anthrax lethal factor protease inhibition. P15917. multiplex microsphere protease cleavage assay, LF. inhibition, % at 10 µM. hit rate 0.12% among 360,000. AID 588501; note: plate controls were buffer without enzyme for full effect and enzyme alone for no effect
Mtb FBA inh: Mtb fructose-bisphosphate aldolase inhibition; P9WQA3; purified M. tuberculosis FBA, fluorescence read-out; inhibition, % at 1 µM; hit rate 2.3% among 360,000; in the data active = inhibition above about 27%;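 note: 0% = vehicle and 100% = reference inhibitor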
Target sequence (P9WQA3 whole entry, looked up): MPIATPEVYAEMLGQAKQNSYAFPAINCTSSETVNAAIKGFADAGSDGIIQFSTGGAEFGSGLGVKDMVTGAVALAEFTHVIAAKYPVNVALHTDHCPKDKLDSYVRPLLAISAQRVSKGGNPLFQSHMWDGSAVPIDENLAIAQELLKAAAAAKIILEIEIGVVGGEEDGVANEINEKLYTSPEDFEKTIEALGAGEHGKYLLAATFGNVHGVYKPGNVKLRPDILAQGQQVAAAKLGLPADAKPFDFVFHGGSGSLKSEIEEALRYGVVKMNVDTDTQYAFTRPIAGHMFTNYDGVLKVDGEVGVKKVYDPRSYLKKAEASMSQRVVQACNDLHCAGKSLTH
Mtb FBA confirm: confirmation of M. tuberculosis fructose-bisphosphate aldolase inhibitors; purified M. tuberculosis FBA, fluorescence read-out; inhibition, % at 1 µM; hit rate 78% among 5,600; shares compounds with Mtb FBA inh; in the data active = inhibition above about 27%;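 note: 0% = vehicle wells and 100% = reference inhibitor wells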
GDH-TPI counter-2: counter-screen for M. tuberculosis FBA inhibitors: GDH-TPI coupled enzyme inhibition | inhibition, % at 1 µM | shares compounds with Mtb FBA inh | GDH-TPI coupled enzyme counterscreen, fluorescence | hit rate 81% among 5,600; in the data active = inhibition above about 10%
GDH-TPI DR: counter-screen for M. tuberculosis FBA inhibitors: GDH-TPI dose response; GDH-TPI coupled enzyme assay, fluorescence, artifact counterscreen; shares compounds with Mtb FBA inh; hit rate 79% among 170; AID 652145; IC50, µM; call rule not given here
* = called active by the depositor. Compounds with a hit are over-represented: about 6.7% of the library has one in this group of screens. Cut-off read from the data, not from the text of the source, unless noted: active = inhibition above about 30%; inconclusive = no clear call, values can overlap the other calls; inactive = below that.

Results for CCOC(=O)COc1c(OC)cc(Cl)cc1C1Nc2ccccc2C(=O)N1c1ccc(F)cc1 (stereo unspecified) ?
GDH-TPI counter-1: 9; Bead autofluor: 5866; BoNT-A LC inh2: 2; BoNT F protease: 1; Anthrax LF prot: 3; Mtb FBA inh: 33*; Mtb FBA confirm: 24; GDH-TPI counter-2: 12*

Results for C[C@@H](C(=O)NCCc1ccccc1F)N1C(=O)N2CCc3c([nH]c4ccccc34)[C@@]2(C)C1=O ?
GDH-TPI counter-1: -4; Bead autofluor: 6002; BoNT-A LC inh2: -1; BoNT F protease: 0; Anthrax LF prot: -1; Mtb FBA inh: 32*; Mtb FBA confirm: active; GDH-TPI counter-2: 188*

How did COc1ccc(C2=NN(C3=NN=C(N)Cc4ncnn43)C(O)(C(F)(F)F)C2)cc1 (stereo unspecified) do in these assays?
GDH-TPI counter-1: 3; Bead autofluor: 3634; BoNT-A LC inh2: -2; BoNT F protease: -8; Anthrax LF prot: -10; Mtb FBA inh: 19

What do the screens show for `CCc1cc(=O)oc2cc(C)cc(OCC(=O)N3CCC(C(=O)O)CC3)c12`?
GDH-TPI counter-1: 15; Bead autofluor: 5966; BoNT-A LC inh2: -1; BoNT F protease: -5; Anthrax LF prot: -2; Mtb FBA inh: 76*; Mtb FBA confirm: 121*; GDH-TPI counter-2: 109*

How did COc1ccc(/C=C/C(=O)c2ccc(Cl)s2)cc1O do in these assays?
GDH-TPI counter-1: 19; Bead autofluor: 9061; BoNT-A LC inh2: 1; BoNT F protease: -2; Anthrax LF prot: -5; Mtb FBA inh: -1

Results for O=C(OCCCc1cc2ccccc2c(=O)o1)c1ccco1 ?
GDH-TPI counter-1: 16; Bead autofluor: 3561; BoNT-A LC inh2: 0; BoNT F protease: -2; Anthrax LF prot: -3; Mtb FBA inh: 2

Results for COc1ccc(NC(=O)c2cc(C3CCCCN3C(=O)OCCF)on2)c(C)c1 (stereo unspecified) ?
GDH-TPI counter-1: 5; Bead autofluor: 3772; BoNT-A LC inh2: -1; BoNT F protease: -6; Anthrax LF prot: -4; Mtb FBA inh: -3

What do the screens show for `Cc1cc(C)nc(NS(=O)(=O)c2ccc(NC(=S)NC(=O)c3ccco3)cc2)n1`?
GDH-TPI counter-1: -2; Bead autofluor: 3454; BoNT-A LC inh2: 0; BoNT F protease: -1; Anthrax LF prot: 5; Mtb FBA inh: -1

Results for Cc1c(C)c2ccc(OCC(=O)Nc3cccnc3)c(C)c2oc1=O ?
GDH-TPI counter-1: 14; Bead autofluor: 5400; BoNT-A LC inh2: 2; BoNT F protease: -3; Anthrax LF prot: 4; Mtb FBA inh: 60*; Mtb FBA confirm: -2; GDH-TPI counter-2: 2

What do the screens show for `COc1ccc(-c2cc(C(=O)NC3CC3)c3ccccc3n2)cc1`?
GDH-TPI counter-1: 1; Bead autofluor: 5383; BoNT-A LC inh2: 0; BoNT F protease: 6; Anthrax LF prot: 0; Mtb FBA inh: 46*; Mtb FBA confirm: 104*; GDH-TPI counter-2: 88*

How did CC12CC3CC(C)(C1)CC(NCc1ccncc1)(C3)C2 do in these assays?
GDH-TPI counter-1: -1; Bead autofluor: 4219; BoNT-A LC inh2: 0; BoNT F protease: -6; Anthrax LF prot: -5; Mtb FBA inh: 3

Results for CNC1(c2ccccc2Cl)CCCCC1=O (stereo unspecified) ?
GDH-TPI counter-1: -5; Bead autofluor: 6492; BoNT-A LC inh2: 0; BoNT F protease: -4; Anthrax LF prot: -4; Mtb FBA inh: 27*; Mtb FBA confirm: 58*; GDH-TPI counter-2: 36*

Results for CCCOC(=O)Nc1nc2ccccc2o1 ?
GDH-TPI counter-1: 10; Bead autofluor: 3525; BoNT-A LC inh2: 1; BoNT F protease: 3; Anthrax LF prot: -4; Mtb FBA inh: 1

How did CC(c1ccccc1)N1CCn2c(nc3cc(NC(=O)NC4CCCCC4)ccc32)C1 (stereo unspecified) do in these assays?
GDH-TPI counter-1: 2; Bead autofluor: 19391*; BoNT-A LC inh2: 13; BoNT F protease: -22; Anthrax LF prot: -6; Mtb FBA inh: 57*; Mtb FBA confirm: 56*; GDH-TPI counter-2: 52*
